# Records with an inconclusive call do not appear. Values without a mark were called inactive. Active and inactive are the calls of the source. Calls follow the shape of the dose curve; as a rule, active = well fitted inhibition curve with a large enough effect; inconclusive = small, poorly fitted or top-dose-only effect; inactive = flat fitted curve, though single readings scatter.
# System: Zika virus NS2B-NS3 protease
# Assay: Primary screen GU AMC qHTS for Zika virus inhibitors (AID 1347154); also: nearly all actives have a fitted effect of over 70% in size;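 as to activity change, negative = inhibition: 0% = no-inhibitor control and -100% = no-enzyme control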
# Details: Zika NS2B-NS3 unlinked protease, AMC fluorogenic substrate; series mostly up to 54.1 µM; activity change, negative = inhibition: at the top concentration
# Text: Avindra Nath, Ph.D., National Institute of Neurological Disorders and Stroke (NINDS), Bethesda, MD
# Radhakrishnan Padmanabhan, Ph.D., Georgetown University (GU), Washington D.C.
# Zika Virus causes congenital defects, including microcephaly and is associated with Guillain-Barre syndrome, eningoencephalitis and myelitis in infected adult. […] Using a target-based approach, we hope to establish a screening paradigm to uncover novel, cell-active NS2B-NS3 protease (Zika Virus) specific inhibitors from NCATS' collection of small molecules using qHTS.
# Early Translation Branch (ETB)
# National Center for Advancing Translational Sciences (NCATS), Rockville, MD
# National Institute of Health (NIH), Bethesda, Maryland
# Padmanabhan lab provided the NS2B hydrophilic domain and NS3 protease domain in a noncovalent complex used for the unlinked assay. Control compound aprotinin is obtained from Thermo Scientific (#78432; Waltham, Massachusetts). NS2B-NS3 AMC substrate (Bz-Nle-Lys-Arg-Arg-AMC; Nle-KRR-AMC) purchased from Bachem (#I-1995; Torrance, CA). Ac-VKTGKR-AMC purchased from Genscript or Bachem, Ac-FAAGKR-AMC purchased from Genscript, Ac-GLVKRR-AMC purchased from Genscript, Ac-LKKR-AMC purchased from Genscript.
# GU AMC unlinked NS2B-NS3 protease qHTS protocol
# Briefly, 3 microL of Zika virus unlinked NS2B-NS3 protease (25 nM for linked final concentration), in assay buffer (10 mM Tris-HCl pH 8.0 with 0.01% Tween 20) was dispensed into a 1,536-well solid-bottom black plate (Greiner Bio One, Monroe, NC). […] Plates were then read immediately on a ViewLux High-throughput CCD imager (PerkinElmer, Waltham, MA) equipped with standard UV fluorescence optics (340(30) nm excitation, 450(20) nm emission) then incubated (room temperature, protected from light) for 15 minutes (~20% conversion). The change in fluorescence intensity over the 15-minute reaction period was normalized against no-inhibitor and no-enzyme controls and the resulting percent inhibition data were fitted to a 4-parameter Hill equation. Aprotinin was used as the intraplate control.
# Potency is read from the fitted curve at half-maximal effect.
SMILES,"activity change, negative = inhibition",Potency
C1CCC(NC2CCCCC2)CC1,-4.57%,–
Oc1ccc2c3c1O[C@H]1c4[nH]c5c(c4C[C@@]4(O)[C@@H](C2)N(CC2CC2)CC[C@]314)C[C@@]1(O)[C@H]2Cc3ccc(O)c4c3[C@@]1(CCN2CC1CC1)[C@H]5O4,–,inactive
CO/C=C(/C(=O)OC)c1ccccc1Oc1cc(Oc2ccccc2C#N)ncn1,1.19% [at 104 µM],–
Cc1c(C(=O)Nc2cccc(C(F)(F)F)c2)cc(-c2ccccc2)n1CCCN1CCOCC1,-8.01%,–
CCCCC(CC)COC(=O)c1ccccc1C(=O)OCC(CC)CCCC (stereo not given),-11% [at 104 µM],–
Clc1ccccc1C(c1ccccc1)(c1ccccc1)n1cccn1,6.9%,–
C#CCOC(=O)C1=CCCN(C)C1,–,inactive
CCCN(CCC)[C@@H]1CCc2ccc(O)cc2C1,4.44%,–
COC[C@H]1OC(=O)c2coc3c2[C@@]1(C)C1=C(C3=O)[C@@H]2CC[C@H](O)[C@@]2(C)C[C@@H]1OC(C)=O,-1.69%,–
C[C@H]([C@H](O)CCC(C)(C)O)[C@H]1CC[C@@]2(O)C3=CC(=O)[C@@H]4C[C@@H](O)[C@@H](O)C[C@]4(C)[C@@H]3CC[C@]12C,7.96%,–
S=C(NC1CCCCC1)N1CCC(c2cnc[nH]2)CC1,4.33%,–
NC(CP(=O)(O)O)C(=O)O (stereo not given),3.71%,–
CCO/N=C(\CC)C1=C(O)CC(c2c(C)cc(C)cc2C)CC1=O (stereo not given),-4.17% [at 104 µM],–
O=c1cccc2n1CC1CNC[C@H]2C1,–,inactive
c1cc2c(cc1[C@H]1OC[C@H]3[C@H]1CO[C@H]3c1ccc3c(c1)OCO3)OCO2,5.68%,–
O=C(Oc1ccc([N+](=O)[O-])cc1)N1CCN(Cc2cccc(Oc3ccccc3)c2)CC1,-7.81%,–
C/C=C(/C)C(=O)O[C@H]1C(C)=C2[C@H]([C@@H]1OC(=O)CCCCCCC)[C@@](C)(OC(C)=O)C[C@H](OC(=O)CCC)[C@@]1(O)[C@H]2OC(=O)[C@@]1(C)O,14.1%,–
CCCCCCCCCC(CC)c1ccc(S(=O)(=O)O)cc1 (stereo not given),–,11.7 µM (active)
C[C@@H]1O[C@@H](O[C@@H]2C=C3CC[C@@H]4[C@@H](CC[C@]5(C)[C@H](c6ccc(=O)oc6)CC[C@@]45O)[C@@]3(C)CC2)[C@H](O)[C@H](O)[C@H]1O,3.09%,–
C=C[C@@H]1CN2CCC1C[C@H]2[C@H](O)c1ccnc2ccccc12 (stereo not given in full),-5.26%,–

SMILES,"activity change, negative = inhibition",Potency
Cc1ccccc1-n1c(Cn2cnc3c(N)ncnc32)nc2cccc(C)c2c1=O,15%,–
O=[N+]([O-])c1c2ccccc2cc2ccccc12,-3.52% [at 104 µM],–
COc1nn(CSP(=S)(OC)OC)c(=O)s1,2.6% [at 104 µM],–
NC1CCc2cc(O)c(O)cc2C1 (stereo not given),–,inactive
Cc1ccccc1-n1c(Cn2ncc3c(N)ncnc32)nc2cccc(C)c2c1=O,6.94%,–
C[C@]12CC[C@H]3[C@@H](CCC4=CC(=O)CC[C@@]43C)[C@H]1CC[C@H]2O,1.08%,–
CC(=O)[O][Hg][c]1ccccc1,1.78%,–
CC(C)NCC(O)c1ccc([N+](=O)[O-])cc1 (stereo not given),-7.58%,–
NC(=NCCC[C@H](N)C(=O)O)N[N+](=O)[O-],13.4%,–
CC(=O)O[C@@]12CO[C@H]1C[C@H](O)[C@@]1(C)C(=O)[C@H](O)C3=C(C)[C@@H](O)C[C@@](O)([C@@H](OC(=O)c4ccccc4)[C@@H]21)C3(C)C,16.1%,–
CC(=O)Nc1ccc(OC[C@](C)(O)C(=O)Nc2ccc([N+](=O)[O-])c(C(F)(F)F)c2)cc1,1.48%,–
O=[N+]([O-])c1c(Cl)c(Cl)cc(Cl)c1Cl,0.484% [at 104 µM],–
COc1ccc(C(=O)c2c(C)n(CCN3CCOCC3)c3cc(I)ccc23)cc1,–,inactive
O=C(O)Cc1cnc[nH]1,–,inactive
CN(C)NC(=O)CCC(=O)O,2.15%,–
O=C(Oc1ccc([N+](=O)[O-])cc1)N1CCC(C(O)(c2ccc3c(c2)OCO3)c2ccc3c(c2)OCO3)CC1,-2.57%,–
O=C(O)COc1nc(Cl)c(Cl)cc1Cl,-3.02% [at 104 µM],–
CC(C)[C@]12O[C@H]1[C@@H]1O[C@]13[C@]1(O[C@H]1C[C@H]1C4=C(CC[C@@]13C)C(=O)OC4)[C@@H]2O,-3.52%,–
O=[N+]([O-])c1cc([N+](=O)[O-])c2ccccc2c1,-0.249% [at 104 µM],–
C#C[C@]1(O)C=C[C@@H]2[C@@H]3CCC4=CC(=O)CC[C@@H]4[C@H]3CC[C@@]21CC,10.9%,–

# — PubChem BioAssay (NCATS)
